# Source: the supplement of paper PMC7366291
# Where a name gives a salt, the structure may show the parent alone. ± gives the standard deviation or the standard deviation of the averaged measurements.
# Key:
# Conditions in all cases: 25 µM; exposure: 24-48 hpf
# [1] = tested on: Danio rerio Tg(wt1b:EGFP) embryo, pronephros; test: glomerular separation, fold change vs DMSO control; higher = glomeruli further apart (abnormal)
# How it was run: (§1)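 Dechorionated Tg(wt1b:EGFP) zebrafish embryos were exposed to 25 μM compound in 0.5% DMSO, HEPES-buffered E3 with 0.003% PTU, from 24 to 48 hpf at 28.5°C. Pronephroi were imaged dorsally in agarose-filled 96-well plates (470 nm, 10 z-slices). On maximum projections, 16 reference points were set manually in Fiji and a macro computed distances and angles. Values more than 2 SD from the feature mean were excluded. Each feature is a fold change relative to the mean of same-day DMSO controls.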
# [2] = tested on: Danio rerio Tg(wt1b:EGFP) embryo, pronephros; test: glomerular width (mean of left and right), fold change vs DMSO control; higher = wider glomerulus
# How it was run: as §1
# [3] = tested on: Danio rerio Tg(wt1b:EGFP) embryo, pronephros; test: fraction of imaged embryos annotated as normal kidney; higher = less nephrotoxic; extreme values may be limits of the assay
# How it was run: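 Zebrafish embryos carrying Tg(wt1b:EGFP) were dechorionated and exposed to 25 μM compound (0.5% DMSO) between 24 and 48 hpf at 28.5°C. Their pronephroi were imaged by widefield fluorescence, and each embryo was classed by hand from maximum projections. The measure is the fraction of embryos per treatment falling in the normal-kidney category.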
# [4] = tested on: Danio rerio Tg(wt1b:EGFP) embryo, pronephros; test: pronephric angle neck segment to proximal convoluted tubule (mean of left and right), fold change vs DMSO control; higher = larger pronephric angle
# How it was run: as §1
SMILES,glomerular separation [1],glomerular width [2],fraction of imaged embryos annotated as normal kidney [3],pronephric angle neck segment [4]
CN(C)CCn1nnnc1SCC1=C(C(=O)O)N2C(=O)[C@@H](NC(=O)Cc3csc(N)n3)[C@H]2SC1 [Cefotiam hydrochloride],1.46 ± 0.87,0.929 ± 0.014,0.917,1.08 ± 0.14
CN(C)CCC(c1ccccc1)c1ccccn1 (stereo not drawn) [Pheniramine maleate],0.928 ± 0.19,1.07 ± 0.064,0.833,0.9206 ± 0.0039
O=C(O)COC(=O)Cc1ccccc1Nc1c(Cl)cccc1Cl [Aceclofenac],3.56 ± 1.8,1 ± 0.16,0.25,1.24 ± 0.15
CSc1ccc2c(c1)C(N1CCN(C)CC1)Cc1ccccc1S2 (stereo not drawn) [Methiothepin maleate],1.06 ± 0.38,1.01 ± 0.045,0.833,0.976 ± 0.034
CCCOc1ccc2[nH]c(NC(=O)OC)nc2c1 [Oxibendazol],5.39 ± 2.3,0.505 ± 0.067,0,1.8 ± 0.035
CN(CCOc1ccc(CC2SC(=O)NC2=O)cc1)c1ccccn1 (stereo not drawn) [Rosiglitazone Hydrochloride],1.04 ± 0.39,0.964 ± 0.03,0.833,0.9727 ± 0.0063
COc1c2occc2c(OC)c2c(=O)cc(C)oc12 [Khellin],0.835 ± 0.39,1 ± 0.033,1,1.03 ± 0.0013
CC1(C)S[C@@H]2[C@H](NC(=O)[C@H](N)c3ccc(O)cc3)C(=O)N2[C@H]1C(=O)O [Amoxicillin],1.13 ± 0.42,0.961 ± 0.046,0.833,1.04 ± 0.074
NS(=O)(=O)c1cc2c(cc1C(F)(F)F)NCNS2(=O)=O [Hydroflumethiazide],0.97 ± 0.25,1.07 ± 0.035,0.727,1.04 ± 0.14
C=CCc1ccccc1OCC(O)CNC(C)C (stereo not drawn) [Alprenolol hydrochloride],0.823 ± 0.28,1 ± 0.074,0.833,1.07 ± 0.015
N=C(N)NC(=N)NCCc1ccccc1 [Phenformin hydrochloride],0.95 ± 0.25,0.978 ± 0.021,0.917,0.956 ± 0.029
CN[C@H]1CC[C@@H](c2ccc(Cl)c(Cl)c2)c2ccccc21 [Sertraline],0.914 ± 0.35,0.973 ± 0.035,0.917,0.969 ± 0.045
CN(C)CCOC(c1ccc(Cl)cc1)c1ccccn1 (stereo not drawn) [Carbinoxamine maleate salt],0.746 ± 0.34,0.999 ± 0.048,0.9,1.01 ± 0.026
COc1cccc2c1C(=O)c1c(O)c3c(c(O)c1C2=O)C[C@@](O)(C(=O)CO)C[C@@H]3O[C@H]1C[C@H](N)[C@@H](O)[C@H](C)O1 [Epirubicin hydrochloride],1.93 ± 0.41,1.07 ± 0.031,0.75,0.963 ± 0.053
COc1ccc2[nH]c([S+]([O-])Cc3ncc(C)c(OC)c3C)nc2n1 (stereo not drawn) [Tenatoprazole],1.61 ± 0.86,0.93 ± 0.064,0.917,1.17 ± 0.069
CC1(C)O[C@@H]2C[C@H]3[C@@H]4C[C@H](F)C5=CC(=O)C=C[C@]5(C)[C@@]4(F)[C@@H](O)C[C@]3(C)[C@]2(C(=O)CO)O1 [Fluocinolone acetonide],1.23 ± 0.54,1.26 ± 0.028,0.0833,1.02 ± 0.065
CC(=O)S[C@@H]1CC2=CC(=O)CC[C@]2(C)[C@H]2CC[C@@]3(C)[C@@H](CC[C@@]34CCC(=O)O4)[C@H]12 [Spironolactone],0.838 ± 0.13,0.912 ± 0.011,1,0.986 ± 0.036
CO[C@H]1C[C@H](O[C@H]2[C@H](C)[C@@H](O[C@@H]3O[C@H](C)C[C@H](N(C)C)[C@H]3OC(C)=O)[C@@H](C)C[C@@]3(CO3)C(=O)[C@H](C)[C@@H](OC(C)=O)[C@@H](C)[C@@H](C)OC(=O)[C@@H]2C)O[C@@H](C)[C@@H]1OC(C)=O [Troleandomycin],1.39 ± 0.74,1.12 ± 0.066,0.917,0.969 ± 0.019
O=c1[nH]c(=O)n([C@H]2C[C@H](O)[C@@H](CO)O2)cc1C(F)(F)F [Trifluridine],0.965 ± 0.28,0.9839 ± 0.0047,0.917,0.99 ± 0.013
Fc1ccc(C(c2ccc(F)cc2)N2CCN(C/C=C/c3ccccc3)CC2)cc1 [Flunarizine dihydrochloride],1.22 ± 0.69,0.932 ± 0.0099,0.364,0.937 ± 0.017
Fc1ccc([C@@H]2CCNC[C@H]2COc2ccc3c(c2)OCO3)cc1 [Paroxetine Hydrochloride],0.594 ± 0.17,1.03 ± 0.042,1,0.9885 ± 0.0011
Cc1nc(=O)c2cc(CN(C)c3ccc(C(=O)N[C@@H](CCC(=O)O)C(=O)O)s3)ccc2[nH]1 [Raltitrexed],0.711 ± 0.3,1.08 ± 0.017,0.917,0.9802 ± 0.0082
COc1cc(C(=O)NCc2ccc(OCCN(C)C)cc2)cc(OC)c1OC [Trimethobenzamide hydrochloride],1.09 ± 0.18,1.05 ± 0.012,0.833,0.9712 ± 0.0027
CC(C)(CO)C(O)C(=O)NCCCO (stereo not drawn) [Panthenol (D)],0.954 ± 0.35,1.001 ± 0.0062,0.75,1.008 ± 0.005
CC(C)Cn1cnc2c(N)nc3ccccc3c21 [Imiquimod],0.76 ± 0.31,0.944 ± 0.089,1,0.978 ± 0.037
CN(Cc1cnc2nc(N)nc(N)c2n1)c1ccc(C(=O)N[C@@H](CCC(=O)O)C(=O)O)cc1 [Methotrexate],1.19 ± 0.59,1.0099 ± 0.0002,0.917,0.978 ± 0.014

SMILES,glomerular separation [1],glomerular width [2],fraction of imaged embryos annotated as normal kidney [3],pronephric angle neck segment [4]
CC(=O)OCC(CCn1cnc2cnc(N)nc21)COC(C)=O [Famciclovir],0.793 ± 0.23,1.06 ± 0.048,1,0.9775 ± 0.004
Nc1ccc(S(=O)(=O)Nc2ncccn2)cc1 [Sulfadiazine],0.947 ± 0.41,1.03 ± 0.031,0.917,0.9587 ± 0.0092
Cn1ccnc1S [Methimazole],1.23 ± 0.58,0.876 ± 0.045,0.818,1.11 ± 0.064
CCCCN1CCCCC1C(=O)Nc1c(C)cccc1C (stereo not drawn) [Bupivacaine hydrochloride],1.23 ± 0.54,0.946 ± 0.021,0.667,1.01 ± 0.13
Oc1c(I)cc(Cl)c2cccnc12 [Clioquinol],4.35 ± 1.5,0.626 ± 0.024,0,1.59 ± 0.077
CN(C)CCOC(=O)C(c1ccccc1)C1(O)CCCC1 (stereo not drawn) [Cyclopentolate hydrochloride],0.745 ± 0.24,0.9284 ± 0.0066,0.75,1.02 ± 0.035
C[C@@H]1C[C@H]2[C@@H]3C[C@H](F)C4=CC(=O)C=C[C@]4(C)[C@@]3(F)[C@@H](O)C[C@]2(C)[C@@]1(O)C(=O)COC(=O)C(C)(C)C [Flumethasone pivalate],1.2 ± 0.37,1.04 ± 0.015,0.25,0.989 ± 0.0085
C[C@@H]1NC(=O)NC1=O [Methylhydantoin-5-(L)],0.772 ± 0.24,0.967 ± 0.048,1,0.995 ± 0.031
CN(C)[C@@H]1C(O)=C(C(=O)NCNCCCC[C@H](N)C(=O)O)C(=O)[C@@]2(O)C(O)=C3C(=O)c4c(O)cccc4[C@@](C)(O)[C@H]3C[C@@H]12 [Lymecycline],1.2 ± 0.48,0.916 ± 0.014,1,0.97 ± 0.023
O=C1OCCN1/N=C/c1ccc([N+](=O)[O-])o1 [Furazolidone],0.83 ± 0.29,0.9957 ± 0.006,1,0.935 ± 0.054
CCN(CCCCOC(=O)c1ccc(OC)c(OC)c1)C(C)Cc1ccc(OC)cc1 (stereo not drawn) [Mebeverine hydrochloride],0.925 ± 0.3,0.986 ± 0.044,0.833,0.965 ± 0.017
CCCCCNC(=N)N/N=C/c1c[nH]c2ccc(OC)cc12 [Tegaserod maleate],1.26 ± 0.31,0.997 ± 0.032,0.7,0.963 ± 0.048
COc1cc(N)c(Cl)cc1C(=O)NC1CCN(CCCOc2ccc(F)cc2)CC1OC (stereo not drawn) [Cisapride],1.09 ± 0.39,1.066 ± 0.0076,0.583,0.992 ± 0.071
NCCC[C@H](N)CC(=O)N[C@H]1CNC(=O)[C@H]([C@H]2C[C@H](O)NC(N)=N2)NC(=O)/C(=C/NC(N)=O)NC(=O)[C@H](CO)NC(=O)[C@H](CO)NC1=O [Viomycin sulfate],1.23 ± 0.3,0.86 ± 0.0024,0.833,1.07 ± 0.088
CC1(C)[C@@H](OC(=O)CCC(=O)O)CC[C@]2(C)[C@H]3C(=O)C=C4[C@@H]5C[C@@](C)(C(=O)O)CC[C@]5(C)CC[C@@]4(C)[C@]3(C)CC[C@@H]12 [Carbenoxolone disodium salt],0.718 ± 0.41,1.04 ± 0.031,0.667,0.9894 ± 0.0072
CC(C)Nc1cccnc1N1CCN(C(=O)c2cc3cc(NS(C)(=O)=O)ccc3[nH]2)CC1 [Delavirdine],0.975 ± 0.41,1.16 ± 0.017,0.667,0.921 ± 0.045
CN[C@@H]1[C@H](O[C@H]2[C@H](O[C@H]3[C@H](O)[C@@H](O)[C@H](NC(=N)N)[C@@H](O)[C@@H]3NC(=N)N)O[C@@H](C)[C@]2(O)CO)O[C@@H](CO)[C@H](O)[C@H]1O [Dihydrostreptomycin sulfate],0.844 ± 0.18,1.0469 ± 0.00096,0.667,0.975 ± 0.048
O=C1c2ccccc2S(=O)(=O)N1CCCCN1CCN(c2ncccn2)CC1 [Ipsapirone],1.28 ± 0.67,0.908 ± 0.038,0.917,1.054 ± 0.0035
CO[C@@]1(NC(=O)Cc2cccs2)C(=O)N2C(C(=O)O)=C(COC(N)=O)CS[C@@H]21 [Cefoxitin sodium salt],0.796 ± 0.27,0.975 ± 0.012,0.833,0.968 ± 0.04
Cn1c(=O)c2nc[nH]c2n(C)c1=O [Theophylline monohydrate],0.92 ± 0.21,0.999 ± 0.047,1,1 ± 0.011
CN1CCN2c3ccccc3Cc3ccccc3C2C1 (stereo not drawn) [Mianserine hydrochloride],1.3 ± 0.59,0.983 ± 0.035,0.833,0.9786 ± 0.0076
CCCCNc1ccc(C(=O)OCCN(C)C)cc1,1.01 ± 0.33,0.959 ± 0.096,0.833,1.057 ± 0.0014
CN1CCN(CCCN2c3ccccc3Sc3ccc(S(=O)(=O)N(C)C)cc32)CC1 [Thioproperazine dimesylate],0.945 ± 0.3,0.988 ± 0.028,0.917,0.945 ± 0.046
CC(=O)[C@H]1CC[C@H]2[C@@H]3C[C@H](C)C4=CC(=O)CC[C@]4(C)[C@H]3[C@@H](O)C[C@]12C [Medrysone],1.02 ± 0.44,1.17 ± 0.072,0.417,0.957 ± 0.019
COc1ccc2c(c1)C(=O)N(CCc1ccc(S(=O)(=O)NC(=O)NC3CCCCC3)cc1)C(=O)C2(C)C [Gliquidone],1.07 ± 0.54,0.883 ± 0.011,1,1.12 ± 0.039
CCN1CCCC(OC(=O)C(c2ccccc2)c2ccccc2)C1 (stereo not drawn) [Piperidolate hydrochloride],0.836 ± 0.28,0.997 ± 0.01,0.75,0.98 ± 0.016
